Drawing on article PMC7862700, “An all-to-all approach to the identification of sequence-specific readers for epigenetic DNA modifications on cytosine”, this text covers binding signal for 1 sequence.

Holding throughout (assay): DAPPL (digital affinity profiling via proximity ligation, sequencing); 10 mM Tris-HCl pH 7.5, 50 mM NaCl, 1 mM DTT, 4% glycerol, room temperature, 30 min; GST-TFs on glutathione beads, 16-mer random dsDNA library, 0.1% formaldehyde crosslink after washing; high values mean tight binding
Common to all, as to details: protein: recombinant; tags: N-terminal GST; dsDNA, one strand shown

The target in one assay is T1, FLI1 (Homo sapiens, UniProt Q01543 1-452).
T1 sequence: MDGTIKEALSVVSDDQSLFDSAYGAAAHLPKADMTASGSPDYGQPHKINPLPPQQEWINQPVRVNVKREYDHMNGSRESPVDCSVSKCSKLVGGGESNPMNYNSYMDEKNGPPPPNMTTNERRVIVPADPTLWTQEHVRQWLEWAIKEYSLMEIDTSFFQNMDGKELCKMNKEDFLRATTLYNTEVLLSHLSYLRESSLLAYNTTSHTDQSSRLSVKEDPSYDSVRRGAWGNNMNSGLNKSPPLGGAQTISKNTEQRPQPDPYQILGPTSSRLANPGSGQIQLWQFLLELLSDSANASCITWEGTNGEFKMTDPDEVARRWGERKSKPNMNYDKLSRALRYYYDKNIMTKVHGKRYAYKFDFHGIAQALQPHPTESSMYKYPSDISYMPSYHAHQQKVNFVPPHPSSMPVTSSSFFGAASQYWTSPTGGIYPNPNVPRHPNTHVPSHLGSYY
The method in brief:
(§1)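 Sequencing on an Illumina NextSeq500 followed washing, crosslinking with 0.1% formaldehyde, proximity ligation (BsaI/T4 ligase, 1 h, 37 °C) and PCR amplification of pools that had been incubated for 30 min at room temperature with 200 nmole of a random double-stranded 16-mer DNA library in Tris/NaCl/DTT/glycerol buffer. Each pool held DNA-barcoded human transcription factors, expressed in yeast as GST fusions and captured on glutathione beads, plus a tag-only sample. Binding signal is a hexamer's read frequency for a factor divided by its frequency in the tag-only sample.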

The target in a further assay is T2, ELK1 (Homo sapiens, UniProt P19419 1-428).
T2 sequence: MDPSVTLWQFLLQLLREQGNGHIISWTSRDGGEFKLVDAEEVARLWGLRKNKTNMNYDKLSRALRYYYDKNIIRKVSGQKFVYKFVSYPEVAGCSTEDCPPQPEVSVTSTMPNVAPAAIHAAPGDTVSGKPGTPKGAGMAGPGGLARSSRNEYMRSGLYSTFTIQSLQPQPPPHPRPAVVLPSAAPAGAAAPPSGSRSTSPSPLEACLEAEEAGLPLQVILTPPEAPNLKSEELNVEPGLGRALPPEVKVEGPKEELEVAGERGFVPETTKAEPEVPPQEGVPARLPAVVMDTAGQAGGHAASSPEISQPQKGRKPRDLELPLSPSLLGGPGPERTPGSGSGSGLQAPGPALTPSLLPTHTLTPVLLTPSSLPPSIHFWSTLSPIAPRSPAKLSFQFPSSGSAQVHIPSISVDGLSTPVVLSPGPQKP
In short, it runs like this: as §1

The next assay deals with T3, GABPA (Homo sapiens, UniProt Q06546 1-454).
T3 sequence: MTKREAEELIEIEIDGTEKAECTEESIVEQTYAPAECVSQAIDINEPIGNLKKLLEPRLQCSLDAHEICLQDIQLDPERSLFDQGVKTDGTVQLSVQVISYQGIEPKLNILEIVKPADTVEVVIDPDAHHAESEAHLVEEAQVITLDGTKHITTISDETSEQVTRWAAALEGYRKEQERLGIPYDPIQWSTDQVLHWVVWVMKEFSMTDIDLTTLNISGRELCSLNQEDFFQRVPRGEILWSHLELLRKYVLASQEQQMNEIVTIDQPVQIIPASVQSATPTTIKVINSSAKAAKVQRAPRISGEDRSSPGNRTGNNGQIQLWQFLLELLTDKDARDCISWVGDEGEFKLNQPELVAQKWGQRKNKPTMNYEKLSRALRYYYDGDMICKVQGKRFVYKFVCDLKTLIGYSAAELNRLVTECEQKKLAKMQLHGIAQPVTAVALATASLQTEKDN
In short, it runs like this: as §1

The next assay addresses T4, ERG (Homo sapiens, UniProt P11308 1-479).
T4 sequence: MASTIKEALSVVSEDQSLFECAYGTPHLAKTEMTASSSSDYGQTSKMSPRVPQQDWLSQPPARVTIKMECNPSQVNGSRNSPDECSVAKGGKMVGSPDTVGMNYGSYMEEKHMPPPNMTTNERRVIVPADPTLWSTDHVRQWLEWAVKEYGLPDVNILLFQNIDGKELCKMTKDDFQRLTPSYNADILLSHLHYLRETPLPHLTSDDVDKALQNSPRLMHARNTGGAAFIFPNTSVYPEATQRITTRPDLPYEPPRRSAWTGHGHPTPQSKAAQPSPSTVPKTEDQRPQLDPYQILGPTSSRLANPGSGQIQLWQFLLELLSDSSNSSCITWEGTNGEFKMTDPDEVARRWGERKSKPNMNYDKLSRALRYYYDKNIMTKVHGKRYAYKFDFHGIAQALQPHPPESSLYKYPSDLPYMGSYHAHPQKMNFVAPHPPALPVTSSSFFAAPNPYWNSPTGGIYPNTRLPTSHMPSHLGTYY
The method in brief: as §1

A further assay addresses ELF1 (Homo sapiens, UniProt P32519 1-619). In short, it runs like this: as §1
The next assay has as its target T5, EHF (Homo sapiens, UniProt Q9NZC4 1-300).
T5 sequence: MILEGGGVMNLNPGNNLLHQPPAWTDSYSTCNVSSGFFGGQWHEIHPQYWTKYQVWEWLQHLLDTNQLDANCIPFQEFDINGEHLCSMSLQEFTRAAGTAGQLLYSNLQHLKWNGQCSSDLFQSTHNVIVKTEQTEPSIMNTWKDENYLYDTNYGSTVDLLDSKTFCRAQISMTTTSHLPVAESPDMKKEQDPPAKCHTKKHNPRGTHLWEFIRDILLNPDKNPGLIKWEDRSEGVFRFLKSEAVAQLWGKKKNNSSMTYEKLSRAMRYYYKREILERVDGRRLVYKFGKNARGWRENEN
The method in brief:
as §1

In another assay the target is SPI1 (Homo sapiens, UniProt P17947 1-270). The method in brief: as §1
Another assay addresses SPIB (Homo sapiens, UniProt Q01892 1-262). In short, it runs like this:
as §1

In a further assay the target is T6, ELK3 (Homo sapiens, UniProt P41970 1-407).
T6 sequence: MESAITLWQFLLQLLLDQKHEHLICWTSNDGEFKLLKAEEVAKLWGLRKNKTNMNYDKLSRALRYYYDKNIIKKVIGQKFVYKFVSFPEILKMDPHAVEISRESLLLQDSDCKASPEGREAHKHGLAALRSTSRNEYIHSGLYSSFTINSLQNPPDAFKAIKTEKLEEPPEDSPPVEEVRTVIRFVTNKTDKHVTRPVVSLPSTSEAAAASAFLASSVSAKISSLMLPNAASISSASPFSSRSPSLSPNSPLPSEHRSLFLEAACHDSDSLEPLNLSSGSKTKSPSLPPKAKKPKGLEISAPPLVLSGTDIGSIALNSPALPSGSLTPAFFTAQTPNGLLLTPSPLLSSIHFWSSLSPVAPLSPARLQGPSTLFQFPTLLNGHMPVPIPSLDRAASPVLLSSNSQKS
In short, it runs like this:
as §1

A further assay concerns the target T7, FEV (Homo sapiens, UniProt Q99581 1-238).
T7 sequence: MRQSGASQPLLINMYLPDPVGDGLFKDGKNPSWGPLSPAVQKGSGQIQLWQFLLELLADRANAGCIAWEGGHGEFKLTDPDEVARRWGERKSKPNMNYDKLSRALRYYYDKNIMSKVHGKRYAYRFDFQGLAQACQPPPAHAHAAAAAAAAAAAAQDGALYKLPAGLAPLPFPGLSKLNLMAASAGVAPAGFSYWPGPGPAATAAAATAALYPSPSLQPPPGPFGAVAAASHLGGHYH
The method in brief:
as §1

In the next assay the target is ETV5 (Homo sapiens, UniProt P41161 1-510). In short, it runs like this: as §1
Another assay concerns the target T8, SPIC (Homo sapiens, UniProt Q8N5J4 1-248).
T8 sequence: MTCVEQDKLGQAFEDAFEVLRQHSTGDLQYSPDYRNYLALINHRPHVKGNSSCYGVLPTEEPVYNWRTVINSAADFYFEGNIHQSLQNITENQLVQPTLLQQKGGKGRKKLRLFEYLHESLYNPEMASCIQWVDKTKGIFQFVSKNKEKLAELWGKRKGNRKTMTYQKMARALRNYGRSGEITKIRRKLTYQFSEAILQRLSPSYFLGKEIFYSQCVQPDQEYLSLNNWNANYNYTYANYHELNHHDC
In short, it runs like this:
as §1

A further assay addresses ELF4 (Homo sapiens, UniProt Q99607 1-663). The method in brief:
as §1

The target in the next assay is T9, ELK4 (Homo sapiens, UniProt P28324-2 1-405).
T9 sequence: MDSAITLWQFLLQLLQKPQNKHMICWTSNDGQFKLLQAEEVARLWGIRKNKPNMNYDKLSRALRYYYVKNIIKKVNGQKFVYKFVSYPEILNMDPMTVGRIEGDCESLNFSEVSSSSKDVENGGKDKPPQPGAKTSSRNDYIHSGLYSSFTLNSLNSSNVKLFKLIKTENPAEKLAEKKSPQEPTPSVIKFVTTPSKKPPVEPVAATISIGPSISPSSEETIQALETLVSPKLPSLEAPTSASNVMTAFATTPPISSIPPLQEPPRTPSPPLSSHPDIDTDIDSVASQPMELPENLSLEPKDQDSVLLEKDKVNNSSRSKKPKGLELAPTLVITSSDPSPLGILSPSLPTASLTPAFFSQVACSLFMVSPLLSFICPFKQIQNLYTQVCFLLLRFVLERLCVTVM
In short, it runs like this: as §1

In the next assay the target is T10, ETV2 (Homo sapiens, UniProt O00321 1-342).
T10 sequence: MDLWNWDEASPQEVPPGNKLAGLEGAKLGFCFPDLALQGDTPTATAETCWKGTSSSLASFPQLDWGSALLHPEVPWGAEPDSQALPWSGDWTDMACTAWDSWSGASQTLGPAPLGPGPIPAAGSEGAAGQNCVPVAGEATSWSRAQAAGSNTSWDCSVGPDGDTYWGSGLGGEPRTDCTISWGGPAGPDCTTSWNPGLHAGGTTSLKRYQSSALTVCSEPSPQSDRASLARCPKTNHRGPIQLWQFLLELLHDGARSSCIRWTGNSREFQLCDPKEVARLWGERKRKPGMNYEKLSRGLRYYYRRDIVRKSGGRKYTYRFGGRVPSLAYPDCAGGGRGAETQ
In short, it runs like this:
as §1

A further assay has as its target T11, ELF3 (Homo sapiens, UniProt P78545 1-371).
T11 sequence: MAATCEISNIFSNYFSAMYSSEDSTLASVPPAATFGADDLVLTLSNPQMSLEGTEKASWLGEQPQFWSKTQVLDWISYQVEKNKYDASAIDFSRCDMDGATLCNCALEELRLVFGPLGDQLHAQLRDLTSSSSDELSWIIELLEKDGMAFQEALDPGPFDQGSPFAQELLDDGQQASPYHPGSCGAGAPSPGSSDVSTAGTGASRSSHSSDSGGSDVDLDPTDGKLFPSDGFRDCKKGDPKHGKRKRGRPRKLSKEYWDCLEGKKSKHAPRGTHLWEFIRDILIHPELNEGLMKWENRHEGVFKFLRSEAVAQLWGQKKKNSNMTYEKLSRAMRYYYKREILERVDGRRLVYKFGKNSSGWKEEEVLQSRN
In short, it runs like this: as §1

A further assay deals with ETV1 (Homo sapiens, UniProt P50549 1-477). In short, it runs like this:
as §1

ETV1, sequence (P50549 whole entry): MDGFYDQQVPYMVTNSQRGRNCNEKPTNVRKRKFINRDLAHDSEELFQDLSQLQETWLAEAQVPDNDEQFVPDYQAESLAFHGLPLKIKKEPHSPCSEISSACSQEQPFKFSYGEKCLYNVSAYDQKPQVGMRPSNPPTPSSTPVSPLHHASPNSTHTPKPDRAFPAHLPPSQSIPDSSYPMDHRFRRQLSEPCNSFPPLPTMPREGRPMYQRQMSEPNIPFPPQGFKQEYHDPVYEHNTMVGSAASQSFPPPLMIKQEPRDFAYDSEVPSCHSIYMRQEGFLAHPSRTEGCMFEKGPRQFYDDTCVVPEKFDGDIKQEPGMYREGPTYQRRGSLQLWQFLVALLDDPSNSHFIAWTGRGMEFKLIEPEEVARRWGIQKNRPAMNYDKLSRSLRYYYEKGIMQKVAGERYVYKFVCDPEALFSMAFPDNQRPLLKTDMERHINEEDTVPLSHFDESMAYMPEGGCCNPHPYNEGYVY
ELF4, sequence (Q99607 whole entry): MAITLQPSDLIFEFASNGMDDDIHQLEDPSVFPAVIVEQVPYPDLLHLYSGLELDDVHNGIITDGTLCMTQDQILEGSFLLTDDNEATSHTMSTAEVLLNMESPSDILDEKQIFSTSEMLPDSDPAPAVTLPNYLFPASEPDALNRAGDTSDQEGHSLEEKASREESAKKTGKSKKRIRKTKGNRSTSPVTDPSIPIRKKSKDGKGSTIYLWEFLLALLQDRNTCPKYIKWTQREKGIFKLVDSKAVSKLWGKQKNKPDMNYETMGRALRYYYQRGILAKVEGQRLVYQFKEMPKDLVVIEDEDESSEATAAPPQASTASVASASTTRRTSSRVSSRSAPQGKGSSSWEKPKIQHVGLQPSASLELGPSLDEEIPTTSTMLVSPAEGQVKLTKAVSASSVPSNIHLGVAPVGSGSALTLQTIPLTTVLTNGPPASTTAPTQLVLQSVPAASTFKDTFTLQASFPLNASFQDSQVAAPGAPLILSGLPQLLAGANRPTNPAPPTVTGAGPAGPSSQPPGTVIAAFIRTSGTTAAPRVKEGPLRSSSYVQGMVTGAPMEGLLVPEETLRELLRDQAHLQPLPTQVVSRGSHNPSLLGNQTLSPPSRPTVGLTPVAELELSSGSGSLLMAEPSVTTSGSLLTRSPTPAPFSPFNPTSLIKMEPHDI
ELF1, sequence (P32519 whole entry): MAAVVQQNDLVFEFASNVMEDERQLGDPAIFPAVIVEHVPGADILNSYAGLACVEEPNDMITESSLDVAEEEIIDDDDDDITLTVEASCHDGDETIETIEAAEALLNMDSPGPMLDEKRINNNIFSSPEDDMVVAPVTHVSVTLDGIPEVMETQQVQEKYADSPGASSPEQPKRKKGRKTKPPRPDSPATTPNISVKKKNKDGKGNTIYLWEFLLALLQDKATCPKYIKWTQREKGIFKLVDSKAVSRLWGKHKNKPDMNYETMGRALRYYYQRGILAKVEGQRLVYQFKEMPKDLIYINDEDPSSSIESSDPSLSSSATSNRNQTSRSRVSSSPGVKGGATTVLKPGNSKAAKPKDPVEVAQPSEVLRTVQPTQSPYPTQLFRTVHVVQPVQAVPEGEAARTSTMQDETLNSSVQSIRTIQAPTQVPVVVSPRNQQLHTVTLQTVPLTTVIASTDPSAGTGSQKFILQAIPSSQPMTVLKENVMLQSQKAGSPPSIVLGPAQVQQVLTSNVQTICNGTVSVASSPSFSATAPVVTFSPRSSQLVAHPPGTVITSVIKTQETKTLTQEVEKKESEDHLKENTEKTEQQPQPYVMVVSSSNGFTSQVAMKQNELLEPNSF
SPIB, sequence (Q01892 whole entry): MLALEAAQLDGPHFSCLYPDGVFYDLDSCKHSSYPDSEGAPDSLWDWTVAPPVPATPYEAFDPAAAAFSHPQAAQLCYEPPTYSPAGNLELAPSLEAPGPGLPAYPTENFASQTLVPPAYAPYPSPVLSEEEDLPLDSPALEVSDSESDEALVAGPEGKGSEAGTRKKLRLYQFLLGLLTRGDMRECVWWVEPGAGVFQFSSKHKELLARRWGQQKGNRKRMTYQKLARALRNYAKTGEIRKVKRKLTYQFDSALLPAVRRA
ETV5, sequence (P41161 whole entry): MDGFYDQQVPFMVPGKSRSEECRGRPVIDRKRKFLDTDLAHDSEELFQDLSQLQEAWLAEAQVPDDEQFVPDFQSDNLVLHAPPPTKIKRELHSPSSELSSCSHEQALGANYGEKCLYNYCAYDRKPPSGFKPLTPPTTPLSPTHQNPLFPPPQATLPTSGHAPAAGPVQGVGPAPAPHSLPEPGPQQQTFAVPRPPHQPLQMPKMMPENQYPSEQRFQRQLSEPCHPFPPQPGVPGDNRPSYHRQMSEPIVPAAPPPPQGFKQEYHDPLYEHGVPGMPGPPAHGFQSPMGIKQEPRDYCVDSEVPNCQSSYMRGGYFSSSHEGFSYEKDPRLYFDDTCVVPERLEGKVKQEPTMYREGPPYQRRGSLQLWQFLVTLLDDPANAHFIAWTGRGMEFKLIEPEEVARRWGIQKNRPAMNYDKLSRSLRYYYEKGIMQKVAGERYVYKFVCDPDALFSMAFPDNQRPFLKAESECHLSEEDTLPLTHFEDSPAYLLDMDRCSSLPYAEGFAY

Regarding GTTATG, the binding signal was 1.07 fold enrichment (6-mer frequency, TF over GST control) with FLI1; 1.17 fold enrichment (6-mer frequency, TF over GST control) with ELK1; 1.16 fold enrichment (6-mer frequency, TF over GST control) with GABPA; 1.19 fold enrichment (6-mer frequency, TF over GST control) in the assay with ERG; 1.12 fold enrichment (6-mer frequency, TF over GST control) in the assay with ELF1; 1.2 fold enrichment (6-mer frequency, TF over GST control) with EHF. The binding signal in the assay with SPI1 is 1.18 fold enrichment (6-mer frequency, TF over GST control); with SPIB, 1.12 fold enrichment (6-mer frequency, TF over GST control); in the assay with ELK3, 1.06 fold enrichment (6-mer frequency, TF over GST control); with FEV it was 1.03 fold enrichment (6-mer frequency, TF over GST control); in the assay with ETV5, 1.14 fold enrichment (6-mer frequency, TF over GST control); with SPIC, 1.23 fold enrichment (6-mer frequency, TF over GST control). In addition, the binding signal is 1.1 fold enrichment (6-mer frequency, TF over GST control) with ELF4; 1.23 fold enrichment (6-mer frequency, TF over GST control) in the assay with ELK4; 1.14 fold enrichment (6-mer frequency, TF over GST control) in the assay with ETV2; 1.25 fold enrichment (6-mer frequency, TF over GST control) with ELF3; 1.14 fold enrichment (6-mer frequency, TF over GST control) with ETV1.
